Assay outcomes as filed in PubChem BioAssay.
FLuc modulator: inhibits or activates purified firefly luciferase, miR-21 counter-screen; Potency, µM (titrated, usually from 57.5 µM), without a hit: top-dose activity change, negative = inhibition, usual class: inhibitors; AID 588342; purified FLuc, Km substrates, luminescence inhibition; 360,000 tested, 6.9% active; P08659;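 further: plate controls were vehicle for no effect and reference inhibitor for full effect; nearly all actives have a fitted effect of over 55% in size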
Target sequence (P08659 whole entry, looked up): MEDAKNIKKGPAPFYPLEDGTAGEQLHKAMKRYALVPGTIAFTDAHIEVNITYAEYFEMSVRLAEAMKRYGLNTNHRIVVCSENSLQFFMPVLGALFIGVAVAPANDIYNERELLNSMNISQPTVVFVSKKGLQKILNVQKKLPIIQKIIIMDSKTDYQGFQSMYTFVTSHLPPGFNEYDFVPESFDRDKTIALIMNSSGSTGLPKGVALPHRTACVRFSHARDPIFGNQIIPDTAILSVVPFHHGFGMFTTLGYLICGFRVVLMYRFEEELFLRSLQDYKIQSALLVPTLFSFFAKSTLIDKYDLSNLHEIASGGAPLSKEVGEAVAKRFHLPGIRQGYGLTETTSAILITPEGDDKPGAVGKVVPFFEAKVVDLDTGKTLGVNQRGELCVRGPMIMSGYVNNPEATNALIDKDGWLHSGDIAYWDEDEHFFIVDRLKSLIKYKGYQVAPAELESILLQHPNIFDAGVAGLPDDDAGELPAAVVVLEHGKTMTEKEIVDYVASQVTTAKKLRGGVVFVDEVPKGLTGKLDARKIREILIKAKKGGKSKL
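Purified P. pyralis luciferase, 10 nM final, with Km-level 10 uM D-luciferin and 10 uM ATP in 50 mM Tris acetate pH 7.5, 10 mM Mg acetate, 0.01% Tween-20, 0.05% BSA; 6-point qHTS titration about 60 µM downward; luminescence read.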
KinaseGlo FLuc: blocks Kinase-Glo luciferase, a counter-screen artifact | 200,000 tested, 0.28% active | AID 1379 | Potency, µM (highest dose often 38.3 µM), without a hit: top-dose activity change, negative = inhibition, actives largely listed as inhibitors | Kinase-Glo luciferase, ATP luminescence, 8 min | Q27757; further: on the % scale 0 is the no-effect control and ±100 the full control effect; nearly all actives have a fitted effect of over 60% in size
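Light output from Kinase-Glo luciferase with luciferin and 10 uM ATP in 50 mM imidazole pH 7.2, KCl, MgCl2, Tween 20, BSA; compound pin-delivered, 8-min ambient incubation, then luminescence read.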
ELG1 genotoxic: genotoxicity induction in ELG1-luciferase HEK293T cells; HEK293T ELG1-luciferase reporter, luminescence, 16 h; Potency, µM (series often up to 46 µM), without a hit: at the highest dose activity change, positive = activation, most hits filed as activators; 330,000 tested, 1.3% active; AID 504466; further: % of control where 0% means no effect; nearly all actives have a fitted effect of over 60% in size
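Genotoxic stress is detected as increased luminescence from luciferase-tagged ELG1 in HEK293T cells, measured with ONE-Glo after a 16 hr treatment at 37 °C.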
NPC1 promoter act: activates the NPC1 promoter; Potency, µM (series often up to 9.22 µM), inactives show at the top dose activation, actives largely listed as activators; 320,000 tested, 2.4% active; Huh7 NPC1 promoter luciferase reporter, 24 h; AID 485313; further: % of control where 0% means no effect; nearly all actives have a fitted effect of over 60% in size
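Readout is luciferase luminescence, reflecting NPC1 promoter activation in stably transfected Huh7 cells after 24 h compound exposure at 37 °C in reduced-serum medium with 10% FBS.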
Rab9 promoter act: Rab9 promoter activation | Huh7 Rab9 promoter-luciferase reporter, luminescence, 24 h | Potency, µM (doses to about 9.22 µM), for inactives: at the top dose activation, negative = inhibition, most hits filed as activators | 320,000 tested, 2.8% active | AID 485297; further: % of control where 0% means no effect; nearly all actives have a fitted effect of over 60% in size
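Huh7 cells stably carrying a Rab9 promoter-luciferase reporter, 1500 cells per well in OP-MEM I with 10% FBS, treated with compound 24 hours at 37C. Luciferase activity read by luminescence after 10 minutes with Amplite reagent.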
SMN2 splice enh: SMN2 splice variant enhancement. 210,000 tested, 2.8% active. AID 1458. HEK293 SMN2-luciferase splicing reporter, luminescence, 30-36 h. Potency, µM (highest dose often 46.1 µM), for the others: at the top dose activity change, positive = activation, most hits filed as activators; further: % of control where 0% means no effect; nearly all actives have a fitted effect of over 55% in size
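HEK293 cells carry an SMN2 minigene-luciferase reporter in which exon 7 inclusion puts luciferase in frame. Cells were seeded at 2000 cells/well, attached for 10-12 hours, then exposed to compounds for 30-36 hours at 37C before ONE-Glo luminescence.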
Active calls of the source: *; ? = inconclusive; . = no result given; [ ] = another dose, or the depositor's remark. A selection: hits, their analogues and other compounds. The true share with any hit is near 7.3%. The call rests on the fitted dose curve; in most records, active means well fitted curve in the direction sought with a large enough effect; inconclusive means small, poorly fitted or top-dose-only effect, or another doubt; inactive means no such curve, though single readings can be large; an effect the other way counts as inactive or inconclusive. Potency means the concentration at half of the fitted maximal effect.

SMILES	FLuc modulator	KinaseGlo FLuc	ELG1 genotoxic	NPC1 promoter act	Rab9 promoter act	SMN2 splice enh
Cc1cc(C)cc(N=Cc2c(O)c3ccccc3oc2=O)c1	-11%	0%	4%	-7%	3%	-9%
O=C(Nc1nnc(-c2ccccc2)s1)c1ccc(F)cc1	-12%	1%	?	?	1.4µM*	?
COc1ccc(CNC(=O)CCCn2c(=O)c3cccn3c3ccc(F)cc32)cc1OC	-12%	.	.	.	.	.
c1ccc2ncc(-n3cnnn3)cc2c1	-4%	-1%	10%	7%	0%	-5%
COc1ccc(C(=O)Nc2ccc(C(=O)N3CCCCC3)cc2)cc1OC	24µM*	.	14%	16%	19%	.
CNCCCCCCCCSc1nc(C(C)C)ccc1C(=O)c1cccs1	.	-2%	.	.	.	.
COC(=O)c1sc(-c2ccc(C(C)(C)C)cc2)cc1NC(=O)COCC(=O)O	3.8µM*	.	7%	19%	17%	.
CCOc1ccc(Nc2c(S(=O)(=O)c3ccc(C)cc3)cnc3cc(OC)c(OC)cc23)cc1	-14%	.	.	.	.	-9%
Cc1cccc(NC(=O)C(Cc2ccccc2)n2cccc2)c1C (stereo unspecified)	-4%	.	.	.	.	-17%
CCOC(=O)c1scc(-c2ccc(C)cc2)c1S(=O)(=O)Nc1cc(Cl)ccc1OC	-1%	.	.	.	.	.
COc1ccc(/C=C2\SC(=S)N(CCCC(=O)N3CCN(C)CC3)C2=O)cc1	15µM*	.	1%	-4%	-11%	.
COc1cc(NC(=O)Cc2ccccc2)nc(OC)n1	-1%	.	5%	0%	4%	.
C[N+](C)(N)CCC[N+](C)(C)N	.	-4%[7.66 µM]	.	.	.	-12%[9.22 µM]
Cc1nc(OCC(C)C)c2sc3nc4c(cc3c2n1)COC(C)(C)C4	9.5µM*	.	?	1.8µM*	1.4µM*	.
O=C(Nc1ccc2oc(-c3ccccc3F)nc2c1)c1ncn[nH]1	2.1µM*	-14%	?	0.35µM*	0.5µM*	14µM*
Cc1ccnc(NC(=O)CCCc2ccccc2)c1	24µM*	-2%	18%	?	?	?
COc1ccc(NC(=O)CN2C(=O)COc3ccc(S(=O)(=O)N4CCCCC4)cc32)cc1Cl	-14%	.	.	.	.	.
O=NN(Cc1ccc(Cl)cc1)[C@@H](C(=O)O)c1ccccc1	.	1%[7.66 µM]	.	.	.	1%[9.22 µM]
Cc1nc2ccccc2c(=O)n1/N=C/c1cn(-c2ccccc2)nc1-c1cccs1	2.7µM*	10%	-1%	19%	26%	-17%
Cc1ccc(-c2csc(Nc3ccccn3)n2)cc1	0.6µM*	.	0.82µM*	0.71µM*	1µM*	.
O=c1oc2ccc(Br)cc2cc1-c1nc2ccccc2o1	2%	-7%	1%	-3%	-5%	-1%
COc1ccc(-n2ncc3c(NCc4cccnc4)ncnc32)cc1	6.7µM*	.	?	1.3µM*	1µM*	.
COc1cc(C(=O)N2CCN(CCc3ccccn3)CC2)cc(OC)c1OC	-2%	.	.	.	.	.
COc1ccc(CCNC(=O)C2c3ccccc3C(=O)N2Cc2ccccc2)cc1OC (stereo unspecified)	-5%	.	.	.	.	.
COc1cc(NC(=O)c2cc3cc4ccc(C)cc4nc3o2)cc(OC)c1OC	-5%	.	.	.	.	-25%
SMILES	FLuc modulator	KinaseGlo FLuc	ELG1 genotoxic	NPC1 promoter act	Rab9 promoter act	SMN2 splice enh
CCC(=O)Oc1ccc(C(=O)Nc2cccc(C(=O)NC(C)(C)C)c2)cc1	11µM*	-5%	-1%	-1%	0%	17%
CCOC(=O)C1CCC(CN(Cc2c(Cl)cccc2Cl)S(=O)(=O)c2ccc(F)cc2)CC1 (stereo unspecified)	-3%	.	.	.	.	.
CC(C)OCCCNC(=O)CCCn1c(SCC(=O)c2ccc(Br)cc2)nc2c(sc3ccccc32)c1=O	-3%	.	.	.	.	9%
Cc1ccc(Cn2ccnc2SCC(=O)Nc2ccc3c(c2)OCO3)cc1	-14%	.	.	.	.	.
COc1cc(/C=C2/SC(=S)N(CC(=O)O)C2=O)ccc1OC(=O)c1cccs1	4.8µM*	.	0%	0%	3%	.
N#Cc1ccccc1CSc1nnc(-c2ccccc2)o1	3.8µM*	.	.	.	.	11µM*
Cc1cccc(-c2cc(NC(=O)C(C)(C)C)n(-c3ccccc3)n2)c1	21µM*	.	.	.	.	.
CC(=O)c1cccc(Nc2ccc(-c3ccccc3F)nn2)c1	5.4µM*	0%	13%	2.8µM*	2.2µM*	11µM*
O=[N+]([O-])c1ccc(-c2nc(C(Cl)Cl)c3ccccc3n2)cc1	3%	.	8%	-37%	-55%	.
O=C1OCCC1Sc1nc2ccccc2[nH]1 (stereo unspecified)	-3%	2%	1%	0%	2%	10%
O=C(Nc1ccc(N2CCOCC2)cc1)c1nc2ccccc2s1	0.24µM*	.	?	0.1µM*	0.1µM*	.
COc1ccccc1C(=O)NCC(=O)Nc1ccc2c(c1)CCC2	12µM*	.	?	?	26%	.
Nc1ccc(C(=O)OCc2nc3cc4ccccc4cc3[nH]2)cc1	?	-1%	-6%	1%	15%	?
N/C(=N\OC(=O)Cc1cccs1)c1cccc([N+](=O)[O-])c1	?	-3%	5%	-3%	-2%	-3%
Cc1ccc2cc3cc(C(=O)N4CCN(c5ccccc5)CC4)oc3nc2c1	-5%	.	.	.	.	.
O=C(NCC(O)c1ccccc1)c1cccs1 (stereo unspecified)	17µM*	.	?	2.5µM*	?	.
CCOC(=O)c1[nH]c2cc(OC)c(OC)cc2c1NC(=O)CN1CCN(C)CC1	-1%	0%	21µM*	-4%	-3%	.
O=C(COC(=O)c1ccccc1)NC12CC3CC(CC(C3)C1)C2	6.7µM*	.	-1%	-2%	0%	.
Cc1c(C(=O)Nc2ccccc2)csc1-c1ccccc1	0.21µM*	-19%	3.7µM*	1.1µM*	0.71µM*	13µM*
Cc1ccc(NC(=O)CN2C(=O)CSc3ccc(S(=O)(=O)N(C)C)cc32)c(C)c1	-8%	.	.	.	.	.
COCCN1C(=O)N[C@@H](c2cccc(C(F)(F)F)c2)C(C(C)=O)=C1C	.	-2%	.	.	.	1%
COC(=O)/C(=C1\OC(=O)C(c2ccccc2)C1=O)c1ccccc1 (stereo unspecified)	.	-2%	.	.	.	13µM*
COc1ccc(-n2c(=O)c3c4c(sc3n(Cc3c(F)cccc3Cl)c2=O)CN(C(C)=O)CC4)cc1OC	-2%	.	.	.	.	.
CN1CCN(C(=O)/C=C/c2ccc(Cl)c(Cl)c2)CC1	1%	.	16%	21%	21%	.
C=CCc1cccc(C=NNC(=O)CN2CCN(Cc3ccccc3)CC2)c1O	.	.	.	-13%[46.1 µM]	-33%[46.1 µM]	.
